This is an account of results in PubChem BioAssay (NCI).

About 83,000 compounds went through this panel and 20% of them were active in at least one assay; those are over-represented in the sample as a whole.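 Negative percent growth values reflect cell death: -40 means 40% of the cells present at the start died, and -100 means all died.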 Values without a mark were called inactive. Activity calls are given as the source filed them. The calls were made as follows: active = growth percent below 10; inactive = the rest.

The experiment concerns NCI-H522 lung. Put plainly: NCI-60 one-dose screen, 48 h (100 = growth as untreated, 0 = no growth, -100 = all killed). The settings on record: 10 µM unless noted.
On to `Nc1nc2c3ccncc3cc(-c3cccc(Cl)c3)c2c2cnccc12`, for which the growth was 48.4%. The figure for `O=C1c2cc3c(cc2-c2c1c1ccc(F)cc1c(=O)n2CCCN1CCOCC1)OCO3` is 25.5%. The value for `c1ccc(CN2C(c3ccccc3)=Nc3ccccc3C2c2c[nH]c3ccccc23)cc1` (stereo not drawn) was 51.7%. On to `O=C1C(Cl)=C(Nc2ccc(S(=O)(=O)c3ccc(NC4=C(Cl)C(=O)c5ccccc5C4=O)cc3)cc2)C(=O)c2ccccc21`, for which the growth is -67.4% (active). Consider `CCc1cccc(CC)c1NC(=O)c1sc2nc3c(cc2c1N)CCCC3`, for which the growth is 41.9%. As for `COc1cc2[nH]c(C(=O)c3cc(OC)c(OC)c(OC)c3)c(N)c2cc1C#CCO`, the growth was -6.03% (active). On to `Cn1cc(-c2csc(-c3cn(C(=O)OC(C)(C)C)c4ccc(Br)cc34)n2)c2cccnc21`, for which the growth was 96.3%. Regarding `Fc1cccc(-c2[nH]nc3nc(Nc4cccnc4)sc23)c1`, the growth was 16%. The figure for `O=Cc1nc2ccccc2[nH]1` is 84.8%; for `N#C/C(=C\c1ccc(-c2ccc(Br)cc2)o1)c1nc(-c2ccco2)cs1` it is 93.2%; for `C[C@H]1OC(=O)/C=C/[C@@H](O)[C@@H](O)CCCCCCCC[C@@H]1O` it is 79.5%. The figure for `C=C1C(=O)O[C@H]2[C@H]1CC/C(COC(=O)NCc1cc3ccccc3[nH]1)=C\CC[C@@]1(C)O[C@@H]21` is -84.4% (active); for `Cc1ccc(-c2nn(Cc3cn(-c4cc(C)nc5ccccc45)nn3)c3ncnc(N)c23)cc1` it is 55.5%. Regarding `COc1ccc(-c2nc3ncccn3c2-c2nc3ccc(Br)cc3[nH]2)cc1`, the growth is 69.7%. As to `CCCCC[C@H]1C/C=C2/C(=O)C(Cl)=C[C@@H]2C/C=C\CCCC(=O)O[C@@H](CCCCC)C/C=C2/C(=O)C(Cl)=C[C@@H]2C/C=C\CCCC(=O)O1`, the growth was -67.3% (active). `O=C1CNCCN1`: the growth is 90.9%. In the case of `COc1ccc2c3c(c4ccccc4cc13)C(=O)N(CCN(C)CCN)C2=O`, the growth was -77.2% (active). Consider `CCN(CC)CCCCCNc1cc(OC(=O)c2ccccc2)cc2cccnc12`, for which the growth is 124%. As for `CC(=O)OC(C)COc1ccc(-c2ccccc2)cc1` (stereo not drawn), the growth was 84.4%.

For `COc1ccc(CCN2C(=O)C(C)(C)SC2=S)cc1OC`, the growth is 93.8%.

Regarding `c1ccc2[nH]c(-c3cc(-c4ccc5c(c4)OCO5)n[nH]3)nc2c1`, the growth is 32.9%. The value for `Cn1cc(-c2csc(-c3cn(CCCN4CCCCC4)c4ccccc34)n2)c2cccnc21` was 95.2%. On to `COC(=O)[C@]12CC[C@@H](C)[C@H](C)[C@@H]1C1=CC[C@@H]3[C@@]4(C)C[C@@H](O)[C@H](O)[C@@](C)(CO)C4=CC[C@@]3(C)[C@]1(C)CC2`, for which the growth was -2.22% (active). Turning to `CC1(n2nnnc2N2CCCN(c3ncccc3N)CC2)CCC1`, the growth was 100%. The figure for `C=C1CC[C@@H](C(=O)OC)Cc2nc(C)ccc21` is 86.4%.

For the compound `Clc1cc(Cl)cc(Nc2ccc3c(OCCCN4CCOCC4)cccc3n2)c1`, the growth was 5.16% (active). As for `Cc1ccc(-c2ccc(/C=C(\C#N)c3nc(-c4ccco4)cs3)o2)cc1`, the growth is 96.4%. For `CCSc1ncnc2c1ncn2C1OC(CO)C(O)C1O` (stereo not drawn), the growth was 19.5%. Consider `CCN(CC)C(=O)CCCCCn1c2ccccc2c2c3c(c4c5ccccc5[nH]c4c21)C(=O)N(O)C3=O`, for which the growth was -66.5% (active).

For `N#C/C(=C\c1ccc(-c2ccccc2)o1)c1nc(-c2ccco2)cs1`, the growth is 93.8%. On to `C/C(=N\Nc1cc(C)c2cc(C)ccc2n1)c1ccccn1`, for which the growth was -93.5% (active). For `O=C1c2ccccc2NC(c2cn(-c3ccccc3)nc2-c2cccs2)N1Cc1ccccc1` (stereo not drawn), the growth was 72.3%. For `C[C@]12CC[C@@H]3c4ccc(O)cc4CC[C@H]3[C@@H]1C[C@H](O)[C@@H]2O`, the growth was 98.3%.

On to `CC(=O)n1c(/C(C#N)=C/c2ccc(N(C)C)cc2)cc2ccccc21`, for which the growth was 23.1%. On to `Fc1ccc2[nH]cc(-c3nc(-c4c[nH]c5ncccc45)cs3)c2c1`, for which the growth is -7.49% (active). With `S=c1[nH]nc2ccccn12`, the growth was 82.3%. For the compound `N#Cc1c(-c2ccc(O)cc2)c2c(N)nn(-c3ccccc3)c2[nH]c1=O`, the growth is 91.3%. With `COc1ccc(OC)c(-c2c(C#N)c(-c3ccco3)nc3c2c(-c2ccccc2)nn3-c2ccccc2)c1`, the growth is 81.9%.
